# NALP1 inh = NALP1 inflammasome inhibitors in reconstituted yeast, colorimetric, S. cerevisiae, triplicate retest. S. cerevisiae NALP1/ASC/caspase-1 growth, X-gal OD620, 72 h. inhibition, % at 10 µM. 280,000 tested, 0.61% active. AID 2071, 2009; in the data active = inhibition mostly above about 24%, no sharp cut-off; inactive = mostly below about 32%
# NALP3 yeast inh = NALP3 inflammasome inhibitors in reconstituted yeast, primary screen, luminescence, uHTS | Yeast reconstituted NLRP3/ASC/caspase-1, beta-gal luminescence, 24 h | inhibition, % at 10 µM | 330,000 tested, 0.39% active | AID 2825, 2010;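 active = inhibition of 50% or more; inactive = inhibition below 50%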;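 note: plate controls were induced DMSO wells for no effect and uninduced yeast grown without galactose for full effect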
# tim10-1 inh = growth inhibitors of tim10-1 mutant yeast, primary screen, luminescence, uHTS | inhibition, % at 20 µM | S. cerevisiae tim10-1 ts strain growth, BacTiter-Glo, 24 h | 330,000 tested, 2.2% active;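 active = inhibition of at least 40%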;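 note: mutant grown at 25 °C; 0% = DMSO wells with yeast and 100% = wells holding no yeast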
# TIM10 inh = growth inhibitors of isogenic TIM10 control yeast, primary screen, counter-screen for tim10-1 yeast inhibitor project, luminescence, uHTS. AID 463195, 2010. S. cerevisiae TIM10 strain growth, BacTiter-Glo luminescence, 24 h. inhibition, % at 10 µM. 330,000 tested, 1.4% active;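 active = inhibition of 40% or more at the single tested concentration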;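 note: wild-type TIM10 isogenic control strain grown at permissive 25 °C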
# tim23-1 inh = growth inhibitors of tim23-1 mutant yeast, primary screen, luminescence, uHTS; AID 463212, 2010; S. cerevisiae tim23-1 growth, BacTiter-Glo luminescence, 24 h; inhibition, % at 20 µM; 330,000 tested, 1.3% active;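 active = growth inhibition of the mutant yeast at or above 50%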;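 note: temperature-sensitive mutant grown at 25 °C; plate controls were DMSO-treated mutant yeast for no effect and medium wells lacking yeast for full effect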
# SKKanGAS inh = S. pyogenes SKKanGAS growth inhibitors in kanamycin, primary screen, streptokinase expression inhibitor project, SKKanGAS strain, BacTiter-Glo luminescence; 6 h; inhibition, % at 7.5 µM; 300,000 tested, 1.3% active; AID 1662, 2009;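 active = mean replicate score, as percent of positive control median, at least 50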;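 note: strain carries kanamycin resistance gene driven by streptokinase promoter and grows in 40 µg/ml kanamycin; loss of luminescence reflects streptokinase promoter inhibition or plain growth inhibition; 0% = median of DMSO wells and 100% = positive control at its reference dose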
# The depositor's hits bear a star; · = not tested or not shown. A selection: hits, their analogues and other compounds. The true share with any hit is near 4.9%.
SMILES,NALP1 inh,NALP3 yeast inh,tim10-1 inh,TIM10 inh,tim23-1 inh,SKKanGAS inh
CCCCN(CC(=O)Nc1c(C)cccc1CC)C(=O)SCC,-2.2,-1.4,12.4,3.0,5.7,-1.6
Cc1ccc(C(=O)Nc2ccc(N3CCN(C)CC3)cc2)c(Cl)c1,13.0,1.5,-8.8,-6.4,-1.9,-3.1
CC1CCc2c(sc(NS(=O)(=O)c3ccccc3)c2C(=O)OC(C)C)C1 (stereo unspecified),-2.9,-1.1,32.2,19.6,6.7,95.4*
COc1ccc(-c2cc3ncnc(Cl)c3s2)cc1,37.1,9.9,-26.0,6.8,5.9,54.1*
Cc1ccc(NC(=O)COC(=O)CC2CCCC2)cc1F,·,-4.8,-19.0,11.6,42.7,·
Clc1ccc2c(N/N=C/c3ccc(Br)cc3)ccnc2c1,53.6*,·,·,·,·,112.6*
Cc1ccc(S(=O)(=O)Nc2nc3ccccc3nc2Nc2cccc(S(=O)(=O)N3CCCC3)c2)cc1,7.0,5.0,7.8,12.0,17.4,66.3*
CC[C@@]1(C(=O)OC)N[C@H](CN(C)C(=O)Nc2ccccc2)[C@@H]2C(=O)N(Cc3ccccc3)C(=O)[C@@H]21,·,4.9,1.1,-0.7,8.4,·
O=C(O)C1=CC[C@@H](c2ccc(Cl)cc2)N(S(=O)(=O)c2ccc(Cl)cc2)[C@H]1c1ccc(Br)cc1,·,6.4,22.4,13.6,42.3,·
O=C(COC(=O)COc1ccc(Cl)cc1Cl)Nc1cccnc1Cl,27.6,-11.2,-6.0,-7.3,3.1,1.4
COCCNc1nc(-c2ccc(OC)cc2)c(-c2ccc(OC)cc2)s1,35.1*,22.8,27.5,26.0,36.4,21.0
Cc1cccc(C(=O)NC(=S)NNC(=O)c2ccc(Cl)cc2)c1,43.1,·,·,·,·,105.4*
O=C(COC(=O)c1ccc([N+](=O)[O-])o1)Nc1cccc(S(=O)(=O)N2CCCCC2)c1,-12.5,6.0,13.9,16.4,-12.7,4.6
O=C(NC(=S)NNC(=O)c1cccs1)c1ccco1,21.9,14.6,8.7,16.3,-22.6,61.2*
CC1=NOC(=O)/C1=C\c1ccc2c(c1)OCO2,-19.3,14.1,-4.3,-10.6,20.8,3.5
Cc1cnc(C(=O)OCC(=O)Nc2cc(Cl)ccc2C#N)cn1,·,7.2,-2.4,-6.0,1.4,·
CCn1c(CNS(=O)(=O)c2ccc(Br)cc2)n[nH]c1=S,-9.4,13.4,-6.0,8.9,0.0,1.9
Cc1cccc(C)c1NC(=O)C1CCCN(CCCc2ccccc2)C1 (stereo unspecified),42.2*,·,·,·,·,·
Cc1ccc2c(=O)[nH]c(Nc3nc(C)cc(-c4ccccc4)n3)nc2c1,6.5,18.7,5.1,18.7,-23.4,89.0*
N#Cc1nc(COc2ccc(Cl)cc2)oc1N1CCCCCC1,9.4,12.5,9.2,26.2,22.7,·
C=CCNCCCOc1ccc(Cl)cc1Br,46.4*,9.0,11.0,7.3,2.1,-1.7
O=C(Nc1ccc(S(=O)(=O)N2CCCCC2)cc1)C1CCCO1 (stereo unspecified),14.9,16.2,-1.8,8.0,4.5,-5.3
C[C@H](CO)N1C[C@H](C)[C@@H](CN(C)S(=O)(=O)c2cccs2)Oc2c(NC(=O)C3CC3)cccc2C1=O,·,5.0,-14.1,-1.4,-1.4,·
CCS(=O)(=O)N1Cc2ccccc2CC1C(=O)Nc1ncc(C)s1 (stereo unspecified),5.3,24.2,10.1,3.7,10.5,-4.1
CC(C)Sc1cc(N2CCCC2)nc(-c2ccccc2)n1,-10.1,16.2,7.0,10.0,13.3,68.6*
SMILES,NALP1 inh,NALP3 yeast inh,tim10-1 inh,TIM10 inh,tim23-1 inh,SKKanGAS inh
CC(C)NC(=O)C(c1ccc(F)cc1)N(C(=O)CCC(=O)Nc1ccccn1)C1CCCCC1 (stereo unspecified),12.0,9.9,4.6,-10.7,9.0,3.6
CCOc1ccccc1N1CCN(C(=S)NCc2ccco2)CC1,26.0,11.4,17.2,10.3,26.2,0.8
CCNc1nc(Oc2c(Cl)cccc2Cl)cc(C(F)(F)F)n1,-5.0,-2.4,5.3,-5.3,-12.1,53.1*
Cc1cc(NC(=O)CN2C(=O)NC3(CCCCC3)C2=O)ccc1N1CCCC1,·,21.8,-9.3,2.0,11.1,·
O=S(=O)(c1ccc(F)c(F)c1)N1CCC2(CC1)OCCO2,12.7,11.9,16.9,4.7,4.4,3.1
Clc1ccc(C2C3=C(Nc4ncnn42)c2ccccc2CC3)cc1 (stereo unspecified),21.8,25.9,26.2,16.1,16.6,70.2*
O=C(Nc1ccc2c(c1)N(S(=O)(=O)c1cccs1)CCC2)c1c(F)cccc1Cl,·,20.8,17.3,11.8,33.3,51.2*
CCCCC[n+]1ccn(C2=C([O-])c3ccccc3C(=O)/C2=N\S(=O)(=O)c2ccc(Cl)cc2)c1,-18.4,14.5,9.6,-11.5,11.6,73.1*
O=C(NC1CCCCC1)C(c1ccc(F)cc1)N(Cc1ccco1)C(=O)c1ccccn1 (stereo unspecified),-10.2,9.1,11.7,13.8,15.6,-0.3
CCN(CC)S(=O)(=O)c1ccc2nc(CCl)[nH]c2c1,-2.4,0.8,14.9,8.6,8.6,0.3
O=C(O)CCCNc1cc(N2CCN(C(=O)c3ccco3)CC2)c2noc3c2c1C(=O)c1ccccc1-3,1.6,20.9,28.1,17.0,31.9,51.7*
CN1CCN(S(=O)(=O)c2ccc3c(c2)NC(=O)CS3)CC1,-0.4,1.9,-17.5,6.1,2.4,-2.3
COc1ccc(C)cc1S(=O)(=O)n1nc(C)cc1C,15.3,-17.7,12.7,-2.6,8.8,-11.4
COc1cccc(NC2=C(NCCO)C(=O)c3ccccc3C2=O)c1,0.1,15.5,14.2,14.0,24.6,5.8
Cn1c(SCC(=O)NC2(C#N)CCCCC2)nnc1-c1cccnc1,14.8,7.7,-7.6,2.1,9.8,54.0*
O=C(Nc1nc(-c2ccccn2)cs1)c1cc(Cl)ccc1[N+](=O)[O-],-0.9,-2.6,37.6,-8.7,4.0,95.0*
O=C(O)c1ccc(N/N=C/c2ccc(OC(=O)c3cccc(Cl)c3)cc2)cc1,·,11.6,-7.4,17.0,16.5,56.8*
